12-LOX inh: Primary qHTS assay for inhibitors of human arachidonate 12S-lipoxygenase (ALOX12): Round 2; Polyunsaturated fatty acid lipoxygenase ALOX12 (Homo sapiens), P18054; purified 12hLO, xylenol orange hydroperoxide absorbance; Potency, µM (top dose mostly 108 µM), for inactives: at the highest dose activity change, negative = inhibition, actives largely listed as inhibitors; 1.1% of 580,000 active; further: potency means the concentration at half of the fitted maximal effect
Target sequence (P18054 whole entry, looked up): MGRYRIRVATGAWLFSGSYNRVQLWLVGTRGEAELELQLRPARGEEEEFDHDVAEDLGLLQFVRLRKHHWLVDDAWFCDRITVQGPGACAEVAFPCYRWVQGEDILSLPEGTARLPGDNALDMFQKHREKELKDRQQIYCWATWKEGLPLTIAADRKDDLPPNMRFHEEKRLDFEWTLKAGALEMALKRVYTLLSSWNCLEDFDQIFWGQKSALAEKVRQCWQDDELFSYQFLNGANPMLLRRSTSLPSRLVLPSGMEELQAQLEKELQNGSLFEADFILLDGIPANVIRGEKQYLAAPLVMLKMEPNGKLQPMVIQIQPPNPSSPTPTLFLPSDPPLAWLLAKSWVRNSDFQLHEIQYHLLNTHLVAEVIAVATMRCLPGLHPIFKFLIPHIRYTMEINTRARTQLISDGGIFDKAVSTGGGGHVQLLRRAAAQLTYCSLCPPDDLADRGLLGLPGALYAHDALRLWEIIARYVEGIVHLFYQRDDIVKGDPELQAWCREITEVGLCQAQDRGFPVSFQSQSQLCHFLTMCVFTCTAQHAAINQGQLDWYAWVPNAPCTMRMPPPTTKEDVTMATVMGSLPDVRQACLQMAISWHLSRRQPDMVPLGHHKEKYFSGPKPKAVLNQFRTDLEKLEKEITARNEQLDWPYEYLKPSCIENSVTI
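Purified human 12hLO at 150 nM in 25 mM Hepes, 0.01% Triton X-100, pH 7.0, preincubated 15 min at room temperature with compound. Reaction started with 40 uM arachidonic acid, 30 min at room temperature. Hydroperoxide measured by Fe-xylenol orange, 573/405 nm absorbance ratio.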
DT40 TDP1 CPT: qHTS for Inhibitors of human tyrosyl-DNA phosphodiesterase 1 (TDP1): qHTS in cells in presence of CPT; chicken DT40 Tdp1-/-;hTDP1 cells + 20 nM CPT, ATP luminescence, 48 h; Potency, µM (series often up to 46.2 µM), for the others: top-dose activity change, negative = growth inhibition, usual class: inhibitors; 12% of 420,000 active; AID 686979, 2013; further: potency means the concentration at half of the fitted maximal effect; nearly all actives have a fitted effect of over 55% in size
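Chicken DT40 Tdp1-/- cells complemented with human TDP1, 400 cells/well, exposed to compounds plus 20 nM camptothecin for at least 48 h at 37 C; viability read as ATP content by CellTiter-Glo luminescence.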
HT1080-NT tox: qHTS for induction of synthetic lethality in tumor cells producing 2HG: qHTS for the HT-1080-NT fibrosarcoma cell line. HT-1080-NT fibrosarcoma viability, CellTiter-Glo ATP luminescence, 48 h. Potency, µM (titrated, usually from 46.1 µM), without a hit: at the highest dose activity, negative = less viability, most hits filed as cytotoxic. 1.6% of 360,000 active. AID 686970, 2013;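 further: NT is the 2HG producing partner of a matched IDH1 knockdown line; potency means the concentration at half of the fitted maximal effect; 0% = DMSO-treated cells and -100% = media-only wells without cells; nearly all actives have a fitted effect of over 55% in size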
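750 cells/well, RPMI + 5% FBS; 2 h settle, compound pin-transfer, 48 h at 37 degrees C. CellTiter-Glo 10 min RT, luminescence. Normalized to DMSO and media-only wells.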
TDP1 cell noCPT: qHTS for Inhibitors of human tyrosyl-DNA phosphodiesterase 1 (TDP1): qHTS in cells in absence of CPT; DT40 Tdp1-/- hTDP1 cells, no CPT, ATP luminescence, 48 h; 15% of 420,000 active; AID 686978, 2013; Potency, µM (doses to about 46.2 µM), for inactives: at the top dose activity change, negative = growth inhibition, hits mostly inhibitors; further: potency means the concentration at half of the fitted maximal effect; nearly all actives have a fitted effect of over 55% in size
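No-CPT arm: Tdp1-/-;hTDP1 DT40 cells (400/well) plus compounds, incubated ≥48 hr at 37 °C. Readout CellTiter-Glo luminescence.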
HT1080 IDH1KD tx: qHTS for induction of synthetic lethality in tumor cells producing 2HG: qHTS for the HT-1080-IDH1KD cell line; HT-1080 IDH1 knockdown viability, ATP luminescence, 48 h; Potency, µM (top dose mostly 46.1 µM), for inactives: at the top dose activity, negative = toxicity, actives largely listed as cytotoxic; 2% of 360,000 active; AID 686971, 2013;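 further: potency means the concentration at half of the fitted maximal effect; 0% = DMSO wells and -100% = cell-free medium wells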
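Assay cells: HT-1080 with IDH1 knockdown, 750 per well, RPMI/5% FBS. Exposure: 48 h at 37 °C following 2 h pre-incubation. Read: CellTiter-Glo luminescence; fitted concentration-response, curve class assigned.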
IL-1B inflam inh: qHTS for Inhibitors of Inflammasome Signaling: IL-1-beta AlphaLISA Primary Screen; THP-1 LPS/ATP IL-1B secretion, AlphaLISA, 16 h; hits give low values; activity change, % at 57.5 µM; 4.7% of 360,000 active; AID 743279, 2014; in the data active means activity change below about -50%; inconclusive means mostly about -30% to -49%
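Secreted IL-1B measured by AlphaLISA bead assay after 16 h compound exposure of THP-1 cells; compounds (final up to 57.5 uM) added 1 h before LPS (250 ng/mL) and ATP (1.25 mM) stimulation; lower signal means less secretion.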
Starred values were filed as active, the others as inactive; i = inactive; ? = inconclusive; / = not tested or not shown; [ ] = remark or other dose. Many of the other results were omitted from the sample, so hits are more common in it than they were. Unless noted, the call rests on the fitted dose curve; in most records, active means well fitted curve in the direction sought with a large enough effect; inconclusive means small, poorly fitted or top-dose-only effect, or another doubt; inactive means no such curve, though single readings can be large; an effect the other way counts as inactive or inconclusive. Unless noted, on the % scale 0 is the no-effect control and ±100 the full control effect.

SMILES	12-LOX inh	DT40 TDP1 CPT	HT1080-NT tox	TDP1 cell noCPT	HT1080 IDH1KD tx	IL-1B inflam inh
Cc1oc2c(O)c(O)ccc2c(=O)c1-c1cnn(-c2ccccc2)c1	?	?	?	18µM*	?	84
CCOC(=O)c1ccc(NC(=O)Cc2noc3ccc(C)cc23)cc1	6%	21µM*	/	?	/	/
CCC(C)NC(=O)c1ccc2nc(CCc3ccccc3)oc2c1 (configuration not stated)	-14%	?	/	23µM*	/	/
CC(C)c1cc(N2CCCC2)n2c(nc3ccccc32)c1C#N	11%	/	/	/	/	/
COCCn1c2c(c(=O)[nH]c1=O)C(c1ccc(C(=O)O)cc1)C1=C(N2)c2ccccc2C1=O (configuration not stated)	-20%	/	/	/	/	/
COc1cc(OC)c(NC(=O)CCn2cnc3onc(-c4ccc(F)cc4)c3c2=O)cc1Cl	-13%	12µM*	/	2.1µM*	/	/
CC(c1ccncn1)N(C)Cc1nc(-c2ccc(C(F)(F)F)cc2)no1 (configuration not stated)	0%	18µM*	1%	?	7%	0
COCC(C)n1c(C)cc(C(=O)Cn2nc(C(=O)O)c3ccccc3c2=O)c1C (configuration not stated)	-2%	13%	2%	-2%	1%	5
CC(=O)Nc1ccc(-c2nnc(SCc3ccccc3)n2C)cc1	/	-40%	/	-10%	/	/
CCCN(CCC)C(=O)CSc1nc2sc3c(c2c(=O)n1-c1ccccc1)CCN(C(C)=O)C3	-19%	?	/	-26%	/	/
CN1CCc2c(sc3nc(SCC(N)=O)n(-c4ccccc4)c(=O)c23)C1	35%	3%	2%	-21%	-2%	-14
COc1ccc(Cl)cc1S(=O)(=O)n1cnc2ccccc21	4%	23µM*	-6%	?	-8%	7
N#Cc1c(-c2ccccc2)nc(SCc2nc(N)nc(N3CCCCC3)n2)[nH]c1=O	?	12µM*	-5%	?	?	0
COc1ccc(NC(=O)C2=CC(c3ccc(OC)cc3)=NS(=O)(=O)N2C)cc1	33%	?	-3%	21µM*	9%	-7
Cc1cc(C)c(NC(=O)CNC(=O)c2cc(C3CC3)nc3c2cnn3C(C)C)c(C)c1	-23%	?	0%	18µM*	-10%	-21
O=C1CCSC2(C(=O)N(Cc3ccc(F)cc3)c3ccccc32)N1c1ccc(F)c(F)c1 (configuration not stated)	?	7.3µM*	/	10µM*	/	/
COc1ccc(/C=N/NC(=O)c2cccnc2)cc1COc1ccc([N+](=O)[O-])c(C)c1	178%	3.7µM*	2.6µM*	4.1µM*	2.1µM*	/
COc1cccc(CN2CCCCCNC(=O)CC2c2ccccc2)c1 (configuration not stated)	17%	/	/	/	/	/
Cc1ccc(NC(=O)c2ccc(Cl)c(NC(=O)c3cccs3)c2)cc1	376%	?	?	?	?	-14
COCc1noc([C@@H]2CC(F)(F)CN2C(=O)c2cnc(C)cn2)n1	31%	/	/	/	/	/
O=C(/C=C/c1ccccc1Cl)c1ccc(O)cc1	?	16µM*	-2%	15µM*	?	-95*
O=C(Nc1cccc(Cl)c1)C1COc2ccccc2O1 (configuration not stated)	0%	-11%	-10%	8%	-11%	-1
CCOC(=O)c1cc(S(=O)(=O)N(C)CC(=O)Nc2cccc(Cl)c2C)cn1C	-15%	/	/	/	/	/
CC(C)c1ccc(CN(C(=O)Cn2nc(C(N)=O)c3ccccc3c2=O)C2CC2)cc1	3%	/	/	/	/	/
CC(C(=O)NCCC1=CCCCC1)c1ccc([N+](=O)[O-])cc1 (configuration not stated)	-15%	?	-5%	16µM*	-2%	4
SMILES	12-LOX inh	DT40 TDP1 CPT	HT1080-NT tox	TDP1 cell noCPT	HT1080 IDH1KD tx	IL-1B inflam inh
CC(=O)Nc1ccc(Nc2nnc(-c3ccc(O)cc3)c3ccccc23)cc1	-15%	-3%	-5%	0%	2%	-26
CC(C)S(=O)(=O)c1csc(NC(=O)Nc2cc(Cl)ccc2Cl)c1Cl	i	16µM*	2%	?	0%	-101*
CCC(C)Cn1cnc2c(SCc3ccccn3)nc(N)nc21 (configuration not stated)	?	-14%	-14%	?	-11%	-9
COc1cc(N/N=C/c2ccccc2O)ncn1	?	1.6µM*	?	1.5µM*	?	43
Cc1ccc(-c2noc(CN(C(=O)c3cccs3)C(C)C)n2)cc1	?	?	?	?	-5%	-78*
COc1ccc2c(c1)CCc1c(C(=O)NCCc3ccc(OC)c(OC)c3)noc1-2	-4%	?	10%	13µM*	-7%	-17
CN(C)S(=O)(=O)c1ccc(C(=O)OCC(=O)Nc2cccc(C(F)(F)F)c2)cc1	18%	/	/	/	/	/
Cc1ccc(CC(=O)N(C)Cc2nc(-c3ccccc3)no2)cc1	0%	/	/	/	/	/
O=C1CC(N2CCN(c3ccccc3O)CC2)C(=O)N1Cc1ccccc1 (configuration not stated)	6%	-18%	4%	?	0%	0
O=C(Nc1ccc(OC(F)(F)F)cc1)c1cc(S(=O)(=O)N2CCCCC2)ccc1N1CCOCC1	-1%	?	-15%	?	-11%	-14
COc1ccc(C(=O)Nc2nc3ccccc3n2CCOc2ccc(Cl)cc2)cc1	-1%	?	/	13µM*	/	/
Cc1noc(C)c1Cc1c(C(=O)NCCn2c(C)cnc2C2CC2)noc1C	12%	/	/	/	/	/

Source: PubChem BioAssay
